# In the supplement of paper PMC6992640:
# Structures can show the parent of a compound that is named as a salt. ± gives the standard deviation of the averaged measurements.
# Key:
# Test in all cases: cell viability (% of vehicle); higher = less cytotoxic
# Conditions in all cases: 10 µM; 72 h
# HCI01 = test system: HCI01 (cells of a triple-negative basal-like breast cancer xenograft)
# HCI03 = test system: HCI03 (cells of an ER-positive luminal breast cancer xenograft)
# HCI09 = test system: HCI09 (cells of a triple-negative luminal androgen receptor type breast cancer xenograft)
# HCI11 = test system: HCI11 (cells of an ER-positive luminal breast cancer xenograft)
# HCI13 = test system: HCI13 (cells of an ER-positive luminal breast cancer xenograft)
# HCI16 = test system: HCI16 (cells of a triple-negative basal-like breast cancer xenograft)
# UCD52 = test system: UCD52 (cells of a triple-negative basal-like breast cancer xenograft)
# WHIM2 = test system: WHIM2 (cells of a triple-negative basal-like breast cancer xenograft)
# WHIM30 = test system: WHIM30 (cells of a triple-negative basal-like breast cancer xenograft)
# 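Also: PDX cells carrying CMV promoter-driven luciferase, viability read as total photon flux per second by IVIS imaging following D-luciferin, vehicle control 0.1% DMSO.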
Compound,cell viability (HCI01),cell viability (HCI03),cell viability (HCI09),cell viability (HCI11),cell viability (HCI13),cell viability (HCI16),cell viability (UCD52),cell viability (WHIM2),cell viability (WHIM30)
Cc1cn(C2C=CC(CO)O2)c(=O)[nH]c1=O (stereo not drawn) [Stavudine (d4T)],112 ± 12,115,110 ± 14,91,82.13 ± 0.67,117,104 ± 11,95.9 ± 9.4,127 ± 5
O=C([O-])CCCc1ccccc1.[Na+] [Sodium Phenylbutyrate],122 ± 6.5,135,101 ± 19,117,124 ± 8.9,127,103 ± 16,103.7 ± 0.73,162 ± 27
CCC(C)(C)c1ccc(CC(C)CN2CC(C)OC(C)C2)cc1.Cl (stereo not drawn) [Amorolfine HCl],66.7 ± 39,129,88.4 ± 9.1,83.8,119 ± 36,119,58.3 ± 5.5,64.5 ± 32,166 ± 9.2
O=C(O)c1ccc2ccccc2c1O.OCc1cc(C(O)CNCCCCCCOCCCCc2ccccc2)ccc1O (stereo not drawn) [Salmeterol xinafoate],86 ± 1.1,92.5,57.3 ± 8,75.2,88.6 ± 9.6,76.1,62.1 ± 0.9,66.7 ± 13,107 ± 20
CNC(=C[N+](=O)[O-])NCCSCc1ccc(CN(C)C)o1.Cl [Ranitidine],110 ± 5,125,112 ± 1.9,103,122 ± 6.4,122,89.9 ± 9.7,85.6 ± 2.9,113 ± 11
C=C[C@]1(C)C[C@@H](OC(=O)CSC(C)(C)CNC(=O)[C@H](N)C(C)C)[C@]2(C)[C@H](C)CC[C@]3(CCC(=O)[C@H]32)[C@@H](C)[C@@H]1O [Valnemulin HCl],90.1 ± 7.2,107,66 ± 3.6,91.8,63.2 ± 0.68,120,78.3 ± 4.9,102 ± 20,114 ± 3
CC(OC1OCCN(Cc2nc(=O)n(P(=O)(O)O)[nH]2)C1c1ccc(F)cc1)c1cc(C(F)(F)F)cc(C(F)(F)F)c1.CNCC(O)C(O)C(O)C(O)CO.CNCC(O)C(O)C(O)C(O)CO (stereo not drawn) [Fosaprepitant dimeglumine salt],67.4 ± 51,103,52.4 ± 27,85.1,76.2 ± 6.3,91.7,57.2 ± 7.3,79.7 ± 44,109 ± 2.4
O=C(O)c1cccnc1Nc1cccc(C(F)(F)F)c1 [Niflumic acid],135 ± 48,149,58.9 ± 21,68.8,125 ± 2.6,130,75.3 ± 5.3,105 ± 14,122 ± 2
COc1ccc(-c2ccc3cc(C(=O)O)ccc3c2)cc1C12CC3CC(CC(C3)C1)C2 [Adapalene sodium salt],115 ± 29,81.9,114 ± 37,98.3,183 ± 2.4,158,157 ± 19,104 ± 10,96.8 ± 6.8
C[N+]1(C)CCC(OC(=O)C(O)(c2ccccc2)C2CCCC2)C1.[Br-] (stereo not drawn) [Glycopyrrolate],110 ± 5.3,152,123 ± 51,99.3,117 ± 12,94.8,95.6 ± 5.1,100 ± 5.2,83.6 ± 6.5
Cc1cccc(-c2nn3c(c2-c2ccnc4ccc(C(N)=O)cc24)CCC3)n1,117 ± 2.1,90.1,115 ± 56,98.7,56.3 ± 6.4,89.8,73.1 ± 3.3,147 ± 41,111 ± 3
Br.COc1ccc2c3c1O[C@H]1C[C@@H](O)C=C[C@@]31CCN(C)C2 [Galanthamine HBr],113 ± 6.7,102,97.02 ± 0.17,93.2,80.4 ± 8.2,73.8,97.8 ± 2.6,79.7 ± 12,118 ± 24
CCCCCCOC(=O)N=C(N)c1ccc(NCc2nc3cc(C(=O)N(CCC(=O)OCC)c4ccccn4)ccc3n2C)cc1,94.2 ± 9.6,124,105 ± 7.4,111,118 ± 7.9,107,91.9 ± 7.3,107 ± 32,116 ± 11
Brc1c(NC2=NCCN2)ccc2nccnc12.O=C(O)C(O)C(O)C(=O)O [Brimonidine Tartrate],123 ± 9.2,125,78 ± 4.6,89.9,88.5 ± 4.5,124,90.8 ± 10,125 ± 25,98.4 ± 1.3
Cl.Cl.NC(=NCCCCCCN=C(N)N=C(N)Nc1ccc(Cl)cc1)N=C(N)Nc1ccc(Cl)cc1 [Chlorhexidine HCl],99.4 ± 3,88.3,89.7 ± 3,76,96.44 ± 0.43,124,92.8 ± 7.6,108 ± 4.1,82.3 ± 3.8
COc1cc2nc(N(C)CCCNC(=O)C3CCCO3)nc(N)c2cc1OC.Cl (stereo not drawn) [Alfuzosin HCl],103 ± 3,97.4,105 ± 8.8,113,101 ± 24,113,91.6 ± 8.4,85.5 ± 3,133 ± 8.8
COc1ccc(C2Sc3ccccc3N(CCN(C)C)C(=O)C2OC(C)=O)cc1.Cl (stereo not drawn) [Diltiazem HCl],81.5 ± 45,123,85.4 ± 4,88.9,95.5 ± 7.5,108,72.3 ± 5.6,93 ± 22,131 ± 15
Cc1ccc(-n2nc(C(C)(C)C)cc2NC(=O)Nc2ccc(OCCN3CCOCC3)c3ccccc23)cc1 [BIRB 796 (Doramapimod)],138 ± 41,89.6,93.5 ± 19,71.1,48.5 ± 3.4,87.4,62.1 ± 7,89.8 ± 8,103 ± 18
CC(=CC(=O)OCCCCCCCCC(=O)O)CC1OCC(CC2OC2C(C)C(C)O)C(O)C1O (stereo not drawn) [Mupirocin],97.5 ± 17,129,86.5 ± 23,90.6,89.6 ± 9.9,101,84.2 ± 3.4,81.9 ± 12,113.3 ± 0.3

Compound,cell viability (HCI01),cell viability (HCI03),cell viability (HCI09),cell viability (HCI11),cell viability (HCI13),cell viability (HCI16),cell viability (UCD52),cell viability (WHIM2),cell viability (WHIM30)
CCC1=C(C)CN(C(=O)NCCc2ccc(S(=O)(=O)NC(=O)NC3CCC(C)CC3)cc2)C1=O (stereo not drawn) [Glimepiride],158 ± 17,123,86.6 ± 14,147,93.2 ± 11,158,129 ± 3.5,105 ± 6.7,164.4 ± 0.77
O=C(O)Cc1ccccc1Nc1c(Cl)cccc1Cl [Diclofenac],92.9 ± 26,123,84.8 ± 15,96.8,114 ± 31,127,90.6 ± 16,87.4 ± 0.94,92.1 ± 4.7
O=C1NC(=O)[C@@H](c2c[nH]c3ccccc23)[C@H]1c1cn2c3c(cccc13)CCC2 [Tivantinib (ARQ 197)],161 ± 20,81,51.5 ± 4.9,111,43.6 ± 9.6,125,81.8 ± 4.7,107 ± 11,147 ± 26
COc1ccc(C(=O)c2ccccc2)c(O)c1 [Oxybenzone],120 ± 26,141,111 ± 15,109,103 ± 8.8,128,117 ± 11,125 ± 6.8,137 ± 22
CCOc1nc2cccc(C(=O)OCc3oc(=O)oc3C)c2n1Cc1ccc(-c2ccccc2-c2nc(=O)o[nH]2)cc1 [Azilsartan Medoxomil],100 ± 6.8,162,107 ± 2.2,94.2,106 ± 14,124,111 ± 8.7,106 ± 18,127 ± 2.7
COc1ccc2cccc(CCNC(C)=O)c2c1 [Agomelatine],92.5 ± 10,139,99.7 ± 4.7,92.4,89.4 ± 2.2,105,86.1 ± 12,89.9 ± 20,136 ± 11
COc1cc2c(cc1O)CCC1C2CCC2(C)C(O)CCC12 (stereo not drawn) [2-Methoxyestradiol (2-MeOE2)],141 ± 8,110,94.8 ± 12,117,181 ± 10,121,95.1 ± 7.2,114 ± 7,150 ± 22
Cc1ncc(C[n+]2csc(CCO)c2C)c(N)n1.Cl.[Cl-] [Thiamine HCl (Vitamin B1)],113 ± 8.6,143,103 ± 16,88.6,59.8 ± 11,103,122 ± 39,149 ± 25,143 ± 3.5
CCOC(=O)c1ncn2c1CN(C)C(=O)c1cc(F)ccc1-2 [Flumazenil],114 ± 6.3,106,89.6 ± 18,96.8,93.9 ± 2.9,92.5,118 ± 17,103 ± 7.5,142 ± 15
O=C(NCCN1CCOCC1)c1ccc(Cl)cc1,129.4 ± 0.71,171,114 ± 22,113,102 ± 2.1,110,109 ± 8.9,111 ± 16,138 ± 4
NCC1CCC(C(=O)O)CC1 (stereo not drawn) [Tranexamic Acid],118 ± 7.2,116,94.6 ± 25,111,74.8 ± 0.96,102,92.2 ± 5,124 ± 17,111 ± 16
COc1ccc2c(c1)c(CC(=O)O)c(C)n2C(=O)c1ccc(Cl)cc1 [Indomethacin],106 ± 20,88.7,96.7 ± 1.1,79.2,105 ± 4.9,92,72.4 ± 13,92.1 ± 4.3,93 ± 5.3
Nc1nc(F)nc2c1ncn2C1OC(COP(=O)(O)O)C(O)C1O (stereo not drawn) [Fludarabine Phosphate (Fludara)],101 ± 16,134,98.1 ± 17,124,98.8 ± 10,106,98.2 ± 4.5,127 ± 32,115 ± 13
O=S(=O)([O-])CCS.[Na+] [Mesna],112.4 ± 0.12,118,98.4 ± 6.8,103,141 ± 28,97.2,89.3 ± 3.8,100 ± 13,106 ± 6.6
CS(=O)(=O)c1ccc(C(O)C(CF)NC(=O)C(Cl)Cl)cc1 (stereo not drawn) [Florfenicol],118 ± 25,118,89.5 ± 2.1,101,114 ± 8.4,116,102 ± 2.6,87.4 ± 18,99.1 ± 6.9
Cl.Cl.O=C(O)COCCN1CCN(C(c2ccccc2)c2ccc(Cl)cc2)CC1 (stereo not drawn) [Cetirizine DiHCl],111 ± 5.7,118,98.4 ± 0.98,103,147 ± 6.2,116,78.6 ± 6.7,90.1 ± 1.9,109 ± 7.9
CC(=O)SCC(Cc1ccccc1)C(=O)NCC(=O)OCc1ccccc1 (stereo not drawn) [Racecadotril],106 ± 19,111,92.8 ± 9.8,93.3,114 ± 8.9,104,65.6 ± 16,92.8 ± 1.4,79.3 ± 9
CNC(=O)[C@H](Cc1ccccc1)NC(=O)[C@H](CC(C)C)[C@H](CSc1cccs1)C(=O)NO [Batimastat (BB-94)],94.3 ± 12,88.2,78.2 ± 20,95.3,127 ± 3.9,67,127 ± 16,72 ± 22,175 ± 0.83
